High-throughput results from PubChem BioAssay.
Shown is part of a subset that was picked to be rich in hits.
Tg IFNy HTS: T. gondii growth inhibition under IFN-gamma; activity change, negative = inhibition, % (test concentration not listed); Toxoplasma gondii growth in IFN-gamma-treated host cells; hits give low values; 3.8% of 69,000 active; AID 1259416; in the data active = activity change below about -70%, passing the limit was not always enough;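 note: host cells are HeLa cells infected with Toxoplasma gondii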
An asterisk follows results filed as active; i = inactive; ! = not confirmed by another sample.

SMILES | Tg IFNy HTS
Cc1nc(C(C)N(C)Cc2cnc(-c3cccs3)nc2)c(C)s1 (centres undefined) | 6.1
COc1ccc2c(c1)NC1(CCN(C(=O)Nc3ccc(Br)cc3)CC1)c1cccn1-2 | i
Cc1cccc(CCNc2cc(C)nc3ncnn23)c1 | 3.0
C[C@H]1CCCCO[C@H](CN(C)C(=O)C2CCCCC2)[C@@H](C)CN([C@@H](C)CO)C(=O)c2cc(NS(=O)(=O)c3ccccc3)ccc2O1 | -32.8
Cn1cncc1CN1CCC(c2nc3ccc(F)cc3cc2N)CC1 | 25.1
CC(C)Cc1nc(-c2cccc(N3CCNC3=O)c2)n(-c2ccccn2)n1 | 4.2
Cc1c2oc3c(C)ccc(C(=O)N[C@@H]4C(=O)N[C@H](C(C)C)C(=O)N5CCC[C@H]5C(=O)N(C)CC(=O)N(C)[C@@H](C(C)C)C(=O)O[C@@H]4C)c3nc-2c(C(=O)N[C@@H]2C(=O)N[C@H](C(C)C)C(=O)N3CCC[C@H]3C(=O)N(C)CC(=O)N(C)[C@@H](C(C)C)C(=O)O[C@@H]2C)c(N)c1=O | -81.8*
Cc1nc(-c2cccc(F)c2)sc1CCNC(=O)c1ccc(Cl)cc1 | -4.4
CC1(C)C2CC[C@]3(C)C(C(=O)C=C4[C@H]5C[C@@](C)(C(=O)O)CC[C@]5(C)CC[C@]43C)[C@@]2(C)CC[C@@H]1O (some centres undefined) | 7.9
COc1cc(Nc2nc(SCc3ccc(C(C)(C)C)cc3)nc3ccccc23)cc(OC)c1 | -11.0
O=C(c1ccccc1)c1ccc(O)c(C(c2ccccc2Cl)N2CCCCC2)c1O (centres undefined) | -96.8*
Cc1cc(C)c(-n2cccn2)c(-c2nccn2CCN2CCOC2=O)c1 | -2.6
Cc1ncsc1C(=O)NC1CCCN(C(=O)CCc2ccc(F)cc2)CC1 (centres undefined) | -36.7
CCOCCCNC(=O)Cn1ncc2c(N3CCN(c4ccccc4)CC3)ncnc21 | 67.2
COc1ccc(-c2nc3cnccn3c2NCCC(=O)N2CCC3(CC2)OCCO3)cc1 | 39.1
Cc1cc(C(=O)NCC2COc3ccccc3O2)nn1C (centres undefined) | 41.9
Cn1cnc(S(=O)(=O)N2CCC(C3CCCCN(Cc4ccccc4)C3=O)CC2)c1 (centres undefined) | 8.7
Cc1ccc(-c2nc(CNS(=O)(=O)c3c(C)cc(C)cc3C)c(C)o2)cc1 | -22.9
O=C(CCC1Nc2c3ccccc3nc(=S)n2C1=O)NCCc1ccccc1Cl (centres undefined) | 4.0
Clc1cccc(-c2nnc(-c3nc(NCc4ccco4)c4ccccc4n3)o2)c1 | -69.2
C[C@H](CO)N1C[C@H](C)[C@H](CN(C)S(=O)(=O)c2ccc([N+](=O)[O-])cc2)OCc2ccccc2-c2c(n(C)c3ccccc23)C1=O | -72.5*
COc1ccc(O)c(N)c1 | 35.9
CN(C)C(=O)COCC1CC2(CCN(Cc3cnn(C)c3)CC2)CO1 (centres undefined) | -31.9
Cc1c(C(=O)N2CCCCC2)oc2ccc3c(c12)C(O)CC1(CCCCC1)O3 (centres undefined) | -111.8*
Cc1cc(C)n(S(=O)(=O)c2ccccc2)n1 | -2.9
SMILES | Tg IFNy HTS
CCOc1ccc(-c2nc(CN3CCN(C(=O)c4ccccc4OC)CC3)c(C)o2)cc1 | 0.1
Cc1ccc(Nc2nc(C(=O)NCc3ccccc3)nc3ccccc23)cc1 | 13.9
O=C(Nc1ccc(OC(F)(F)F)cc1)N1CCC(O)CC1 | 27.9
Cc1c(-c2ccccc2)n[nH]c1C(=O)N1CCC(c2ccccc2C(=O)O)C1 (centres undefined) | -5.9
CCC(C(=O)NCc1cc(F)cc2c(C)c(C)[nH]c12)n1cccn1 (centres undefined) | -5.8
CCn1cc(CN2CCN(C(=O)c3cc4c(F)cccc4[nH]3)CC2)c(C)n1 | -107.9*
CC1(C)CC(=O)c2c(C(F)(F)F)nn(-c3ccc(C(N)=O)c(NC4CCC(OC(=O)CN)CC4)c3)c2C1 (centres undefined) | -76.0*
CCOCCCNC(=O)c1nc(-c2cccc(F)c2)n2c1CCCCC2 | 100.0
CC(=O)N1C(=O)C2(N=C(N)NC(Nc3cccc(C(F)(F)F)c3)=N2)c2ccccc21 (centres undefined) | 11.6
C=CCn1c(C(=O)N2CCN(c3ccccn3)CC2)cc2cc(S(=O)(=O)N(C)C)ccc21 | -12.2
CC1CCN(c2ncnc3c2cnn3CC(=O)Nc2ccc3c(c2)OCCO3)CC1 | 159.6
COc1ccccc1-c1ccc2c(c1)[C@H]1[C@H](CCN1C(=O)C1CCC1)[C@H](CO)N2 | -71.4*
CCc1ncc2c(n1)CN(C(=O)Cc1ccccc1OCc1ccccc1)C2 | -2.5
CCOc1ccc(-c2nc3c(s2)CN(C(=O)Nc2cc(C)ccc2C)CC3)cc1 | -112.4*
Cc1nccn1CCCC(=O)Nc1ccc(N2CCOCC2)c(F)c1 | 85.9
Cc1ccc(NC(=O)N2CCc3nc(-c4ccccc4)sc3C2)cc1C | 100.6
COc1ccc(-c2nc(N(CC(C)C)CC(C)C)c3ccccc3n2)cc1 | -12.6
COc1ccc(CC(=O)Nc2ccc(-c3nc(Cn4cccn4)c(C)o3)cc2)cc1Cl | -34.6
COCc1[nH]n2c(=O)cc(Cn3cccn3)nc2c1-c1ccc(OC)cc1 | -13.8
Cc1oc(-c2ccccc2Cl)nc1CN(C)Cc1ccccc1 | 2.2
COC(=O)C1=C(C)NC(C)=C(C(=O)OCCCN2CCC(c3ccccc3)(c3ccccc3)CC2)[C@H]1c1cccc([N+](=O)[O-])c1 | -71.3*!
Cc1cc(C)c(S(=O)(=O)Nc2cccc(C(F)(F)F)c2)c(C)c1 | 7.3
O=C(Sc1ccc(Cl)cc1)c1cnn(-c2ccc(Cl)cc2)c1C(F)(F)F | -94.7*
CC(C)COC1CC2(CCN(C(=O)c3cccn3C)CC2)C1 | -49.9
COc1ccc(Cl)cc1CN(C)C(=O)c1ccccc1C1CCNC1 (centres undefined) | -18.7
SMILES | Tg IFNy HTS
COCC1CC2(CCN(C(=O)C3=CCCC3)CC2)CN1C (centres undefined) | 41.6
COCC(=O)N1CCOCC2(CCN(Cc3nccn3C)C2)C1 (centres undefined) | -2.9
C/C(=N\NC(=O)[C@@H]1C(=O)NC[C@H]1c1ccccc1)c1cccc(Br)c1 | 8.8
Cc1cnc(N)c(-c2ccc(O)cc2)c1 | -2.3
Cc1cc(C)cc(S(=O)(=O)N2CCC3(CC2)NCCN=C3NCc2ccc(C(F)(F)F)cc2)c1 | -51.9
CN(C)c1ccc(CNC(=O)Cn2ncc3c(N4CCCCC4)ncnc32)cc1 | 31.2
O=C(NCCc1csc(-c2ccc(Cl)cc2)n1)c1ccccc1 | -40.5
Cc1ccc(NC(=O)CN2C(=O)CCc3cc(S(=O)(=O)N4CCC(C)CC4)ccc32)cc1 | 18.7
COc1ccc(F)c(-c2nc(OC)cc(OC)n2)c1 | -16.1
CSc1sc(-c2ccn[nH]2)c(-c2ccccc2)c1C#N | -85.1*
Cc1ccc(C)c(OCc2cc(C(=O)NCc3nnc4n3CCC4)no2)c1 | 1.8
CC(C)CNC(=O)C1=NOC2(CCN(C(=O)c3ccccn3)C2)C1 (centres undefined) | -0.2
CCOc1ccc(CNC(=O)c2nc(Nc3cccc(C)c3)c3ccccc3n2)cc1 | -94.1*
CC1CCN(c2ncc(-c3cncn3C(CCN(C)C)c3ccccc3)cn2)CC1 (centres undefined) | -27.5
CCOc1ccc(-c2nc3c(s2)CN(C(=O)Nc2cc(C)ccc2OC)CC3)cc1 | -104.5*
COc1ccc(N(C)CCC(=O)N2CCC(c3ccc(-c4cnc(N)nc4)cn3)CC2)cc1 | 66.8
Cc1cccc(C2c3[nH]c4ccccc4c3CCN2C(=O)c2ccccc2Cl)c1 (centres undefined) | -109.7*
CC(C)n1c2ccccc2c2c1cc(C(=O)N(C)Cc1ccccn1)n2-c1ncccn1 | -15.0
C[N+](C)(CCOc1ccccc1)Cc1ccccc1 | 85.2
Cc1nc(CC(=O)N2CCCCC2c2[nH]ncc2C)cs1 (centres undefined) | -33.9
CC(C)CN1C(=O)CCc2cc(NS(=O)(=O)c3ccc(F)c(F)c3)ccc21 | -63.8
COc1cc(NC(=O)Cn2ncc3c(N4CCC(C)CC4)ncnc32)cc(OC)c1OC | 12.5
COc1cccc(C2CCN(c3ncnc4c3CCNC4)C2)c1OC (centres undefined) | -72.0*
Cc1ccc(C2(O)CCN(C(=O)CC3C=CS(=O)(=O)C3)CC2)nc1 (centres undefined) | 6.0
O=C(Nc1ccccc1)N1CCC2(CC1)CN(Cc1cccnc1)CC21CCNC1=O (centres undefined) | 0.3
